Measured values reported in PubChem BioAssay (Tox21).
Results filed as inconclusive are left out. Calls of active or inactive are those of the source. Unless noted, the call rests on the fitted dose curve; in most records, active means well fitted curve in the direction sought with a large enough effect in the repeat runs; inconclusive means weak or mixed curves; inactive means no such curve, though single readings can be large; an effect the other way counts as inactive or inconclusive.

Columns and labels:
[1] = biological target: Thyrotropin-releasing hormone receptor (Homo sapiens) (UniProt P34981); experiment: qHTS assay to identify small molecule agonists of the thyrotropin-releasing hormone receptor (TRHR) signaling pathway (AID 1346891; calls by dose curve; further: series mostly up to about 58 µM)
Chain of Thyrotropin-releasing hormone receptor (Homo sapiens) (P34981 whole entry, looked up): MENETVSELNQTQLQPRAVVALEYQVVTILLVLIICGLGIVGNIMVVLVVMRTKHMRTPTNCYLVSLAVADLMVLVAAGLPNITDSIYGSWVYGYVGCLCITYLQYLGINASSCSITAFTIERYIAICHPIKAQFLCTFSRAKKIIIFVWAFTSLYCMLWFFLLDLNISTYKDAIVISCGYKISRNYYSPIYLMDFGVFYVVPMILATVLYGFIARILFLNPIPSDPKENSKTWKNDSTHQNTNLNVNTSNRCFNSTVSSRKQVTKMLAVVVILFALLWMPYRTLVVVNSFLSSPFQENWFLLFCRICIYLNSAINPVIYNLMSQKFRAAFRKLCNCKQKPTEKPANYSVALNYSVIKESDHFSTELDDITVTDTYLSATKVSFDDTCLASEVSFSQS
Summary of the method: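 TRHR-expressing HEK293 cells were plated 18 h at 37 °C/5% CO2, loaded with calcium dye 2 h at 37 °C, then given compound in DMSO; fluorescence was read kinetically for 3 min at 1 s intervals.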

[2] = Human pregnane X receptor (PXR) small molecule agonists, qHTS cell viability counter screen (AID 1346977); further: nearly all actives have a fitted effect of over 50% in size; further: potency means the concentration at half of the fitted maximal effect
Summary of the method: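 PXR-Luc HepG2 cells in medium with 5% charcoal-stripped FBS were pre-incubated 5hr, then exposed to compounds for 24hr at 37C. Viability was read in the same wells by CellTiter-Fluor fluorescence, reagent added after 23hr with a 1hr incubation.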

[3] = Caspase-3/7 induction in HepG2 cells by small molecules, qHTS assay (AID 1346978); further: nearly all actives have a fitted effect of over 15% in size
Summary of the method: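 Wild-type HepG2 cells (2,000/well) were settled 5 h at 37 C, 5% CO2, then exposed to compounds in DMSO for 17 h. Caspase-3/7 activity was read by luminescence 30 min after adding Caspase-Glo 3/7 reagent at room temperature.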

[4] = Caspase-3/7 induction in CHO-K1 cells by small molecules, qHTS cell viability counter screen (AID 1346979); further: nearly all actives have a fitted effect of over 35% in size; further: potency means the concentration at half of the fitted maximal effect
Summary of the method: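 Wild-type CHO-K1 cells were seeded at 1,500 per well, rested 5hr at 37 C, then exposed to compounds in DMSO. After 16hr, CellTiter-Fluor reagent was added and fluorescence read 1hr later as the viability measure.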

[5] = Caspase-3/7 induction in HepG2 cells by small molecules, qHTS cell viability counter screen (AID 1346981); further: series mostly up to about 92 µM; nearly all actives have a fitted effect of over 30% in size
Summary of the method: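 Fluorescence read-out of live-cell protease activity (CellTiter-Fluor) after 1 hr with reagent. This was measured in the same wells as the caspase-3/7 luminescence, on HepG2 cells exposed to DMSO-dissolved compounds for 16 hr at 37 C.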

[6] = biological target: Nuclear receptor subfamily 1 group I member 2 (Homo sapiens) (UniProt O75469); experiment: Human pregnane X receptor (PXR) small molecule agonists, qHTS assay (AID 1346982); further: nearly all actives have a fitted effect of over 35% in size; further: potency means the concentration at half of the fitted maximal effect
Chain of Nuclear receptor subfamily 1 group I member 2 (Homo sapiens) (O75469 whole entry, looked up): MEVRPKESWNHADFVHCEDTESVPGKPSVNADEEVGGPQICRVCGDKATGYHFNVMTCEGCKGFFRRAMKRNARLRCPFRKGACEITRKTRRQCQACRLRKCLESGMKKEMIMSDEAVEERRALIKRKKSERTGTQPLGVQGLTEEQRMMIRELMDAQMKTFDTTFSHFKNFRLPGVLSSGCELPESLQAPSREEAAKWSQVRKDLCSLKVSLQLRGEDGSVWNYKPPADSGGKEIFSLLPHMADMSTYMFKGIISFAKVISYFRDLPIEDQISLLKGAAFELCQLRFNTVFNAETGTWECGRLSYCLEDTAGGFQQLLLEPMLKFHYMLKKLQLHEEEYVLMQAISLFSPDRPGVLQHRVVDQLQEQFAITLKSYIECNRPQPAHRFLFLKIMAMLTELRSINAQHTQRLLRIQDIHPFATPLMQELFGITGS
Summary of the method: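 HepG2 PXR-Luc reporter line, 5% charcoal-stripped FBS; 5 hr pre-incubation, compound (DMSO) 24 hr at 37 C/5% CO2; ONE-Glo 30 min RT; luminescence read-out.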

[7] = biological target: Cytochrome P450 2D6 (Homo sapiens) (UniProt P10635); experiment: Cytochrome P450 Family 2 Subfamily D Member 6 (CYP2D6) small molecule antagonists: luciferase reporter qHTS assay (AID 1671196); further: nearly all actives have a fitted effect of over 50% in size; further: potency means the concentration at half of the fitted maximal effect
Chain of Cytochrome P450 2D6 (Homo sapiens) (P10635 whole entry, looked up): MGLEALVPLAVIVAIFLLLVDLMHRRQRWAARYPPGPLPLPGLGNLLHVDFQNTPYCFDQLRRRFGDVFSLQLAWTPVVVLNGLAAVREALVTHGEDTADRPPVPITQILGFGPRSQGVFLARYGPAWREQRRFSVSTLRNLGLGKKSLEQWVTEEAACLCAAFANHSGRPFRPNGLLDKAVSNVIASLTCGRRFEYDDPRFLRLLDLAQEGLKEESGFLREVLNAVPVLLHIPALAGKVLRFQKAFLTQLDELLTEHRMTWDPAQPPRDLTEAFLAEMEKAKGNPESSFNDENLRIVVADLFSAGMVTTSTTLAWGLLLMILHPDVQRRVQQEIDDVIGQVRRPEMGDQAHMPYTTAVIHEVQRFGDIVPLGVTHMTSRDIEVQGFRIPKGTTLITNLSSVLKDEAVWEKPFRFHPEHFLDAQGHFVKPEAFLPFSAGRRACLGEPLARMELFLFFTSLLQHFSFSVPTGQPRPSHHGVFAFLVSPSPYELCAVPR
Summary of the method: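 Luminogenic proluciferin substrate, CYP2D6 enzyme; 10 min RT preincubation with compound, NADPH regeneration system added, 1 h RT. Stop/detection reagent, 20 min RT, luminescence read (RLU). Signal proportional to CYP activity.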

[8] = biological target: Cytochrome P450 2C19 (Homo sapiens) (UniProt P33261); experiment: Cytochrome P450 Family 2 Subfamily C Member 19 (CYP2C19) small molecule antagonists: luciferase reporter qHTS assay (AID 1671197); further: nearly all actives have a fitted effect of over 65% in size; further: potency means the concentration at half of the fitted maximal effect
Chain of Cytochrome P450 2C19 (Homo sapiens) (P33261 whole entry, looked up): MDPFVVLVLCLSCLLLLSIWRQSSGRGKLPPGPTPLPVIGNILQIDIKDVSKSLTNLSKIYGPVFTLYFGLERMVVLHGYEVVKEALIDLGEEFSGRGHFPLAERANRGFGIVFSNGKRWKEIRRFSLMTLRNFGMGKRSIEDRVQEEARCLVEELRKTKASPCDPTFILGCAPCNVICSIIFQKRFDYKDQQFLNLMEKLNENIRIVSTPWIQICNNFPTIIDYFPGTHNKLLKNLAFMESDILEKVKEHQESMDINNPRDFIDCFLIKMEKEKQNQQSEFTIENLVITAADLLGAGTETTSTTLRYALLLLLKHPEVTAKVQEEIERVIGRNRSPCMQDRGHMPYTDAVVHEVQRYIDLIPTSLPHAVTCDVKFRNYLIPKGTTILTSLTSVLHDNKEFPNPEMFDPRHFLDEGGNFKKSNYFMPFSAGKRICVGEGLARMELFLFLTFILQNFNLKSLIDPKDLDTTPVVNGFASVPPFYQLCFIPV
Summary of the method: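 Luminescent readout of CYP2C19 activity: luciferin product detected 20 min after adding detection reagent. Before that, compound and enzyme-substrate mix preincubated 10 min at room temperature; NADPH-regenerating system started a 1 h, 37C reaction. Ketoconazole as positive control.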

[9] = biological target: Cytochrome P450 2C9 (Homo sapiens) (UniProt P11712); experiment: Cytochrome P450 Family 2 Subfamily C Member 9 (CYP2C9) small molecule antagonists: luciferase reporter qHTS assay (AID 1671198); further: nearly all actives have a fitted effect of over 50% in size; further: potency means the concentration at half of the fitted maximal effect
Chain of Cytochrome P450 2C9 (Homo sapiens) (P11712 whole entry, looked up): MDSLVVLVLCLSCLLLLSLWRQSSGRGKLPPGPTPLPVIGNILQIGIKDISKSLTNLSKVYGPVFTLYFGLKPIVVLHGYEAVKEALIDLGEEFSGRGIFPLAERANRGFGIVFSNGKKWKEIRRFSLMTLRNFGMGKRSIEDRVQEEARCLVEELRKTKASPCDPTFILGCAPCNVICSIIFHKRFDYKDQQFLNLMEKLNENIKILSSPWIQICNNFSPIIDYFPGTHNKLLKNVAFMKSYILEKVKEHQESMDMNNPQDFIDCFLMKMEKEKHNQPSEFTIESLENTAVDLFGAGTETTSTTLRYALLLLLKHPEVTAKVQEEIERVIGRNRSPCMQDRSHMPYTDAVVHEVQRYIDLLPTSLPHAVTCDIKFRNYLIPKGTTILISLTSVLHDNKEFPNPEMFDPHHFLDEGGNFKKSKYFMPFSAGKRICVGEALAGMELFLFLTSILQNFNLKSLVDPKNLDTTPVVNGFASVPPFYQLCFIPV
Summary of the method: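 CYP2C9 activity was measured with a P450-Glo proluciferin substrate. Enzyme–substrate mix was held with compound for 10 min at room temperature, then NADPH regeneration solution was added for 1 h at 37C. Luciferin product was read as luminescence.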

[10] = biological target: Cytochrome P450 1A2 (Homo sapiens) (UniProt P05177); experiment: Cytochrome P450 Family 1 Subfamily A Member 2 (CYP1A2) small molecule antagonists: luciferase reporter qHTS assay (AID 1671199); further: nearly all actives have a fitted effect of over 50% in size; further: potency means the concentration at half of the fitted maximal effect
Chain of Cytochrome P450 1A2 (Homo sapiens) (P05177 whole entry, looked up): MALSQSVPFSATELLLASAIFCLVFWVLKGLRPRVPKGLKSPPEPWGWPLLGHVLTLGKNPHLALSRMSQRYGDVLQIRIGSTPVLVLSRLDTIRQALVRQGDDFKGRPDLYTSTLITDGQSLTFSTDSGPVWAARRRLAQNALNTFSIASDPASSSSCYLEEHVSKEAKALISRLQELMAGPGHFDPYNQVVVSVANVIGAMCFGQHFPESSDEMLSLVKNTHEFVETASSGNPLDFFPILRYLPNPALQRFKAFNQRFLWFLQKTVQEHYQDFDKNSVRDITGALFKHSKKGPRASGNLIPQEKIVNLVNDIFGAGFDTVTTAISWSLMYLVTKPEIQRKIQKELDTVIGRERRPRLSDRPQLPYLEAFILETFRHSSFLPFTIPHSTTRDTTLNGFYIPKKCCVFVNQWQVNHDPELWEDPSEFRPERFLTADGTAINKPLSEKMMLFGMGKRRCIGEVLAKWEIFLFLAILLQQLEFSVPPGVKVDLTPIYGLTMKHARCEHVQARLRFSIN
Summary of the method: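 Luminescence readout (relative luminescence units) after luciferin detection reagent, 20 min RT. Preceded by 1 h room-temperature CYP1A2 reaction with NADPH regeneration solution following 10 min compound preincubation with enzyme and proluciferin substrate. Furafylline positive control.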

[11] = biological target: Voltage-gated inwardly rectifying potassium channel KCNH2 (Homo sapiens) (UniProt Q12809); experiment: Human Ether-a-go-go-Related Gene (hERG) channel small molecule antagonists: fluorescence cell-based qHTS assay (AID 1671200)
Chain of Voltage-gated inwardly rectifying potassium channel KCNH2 (Homo sapiens) (Q12809 whole entry, looked up): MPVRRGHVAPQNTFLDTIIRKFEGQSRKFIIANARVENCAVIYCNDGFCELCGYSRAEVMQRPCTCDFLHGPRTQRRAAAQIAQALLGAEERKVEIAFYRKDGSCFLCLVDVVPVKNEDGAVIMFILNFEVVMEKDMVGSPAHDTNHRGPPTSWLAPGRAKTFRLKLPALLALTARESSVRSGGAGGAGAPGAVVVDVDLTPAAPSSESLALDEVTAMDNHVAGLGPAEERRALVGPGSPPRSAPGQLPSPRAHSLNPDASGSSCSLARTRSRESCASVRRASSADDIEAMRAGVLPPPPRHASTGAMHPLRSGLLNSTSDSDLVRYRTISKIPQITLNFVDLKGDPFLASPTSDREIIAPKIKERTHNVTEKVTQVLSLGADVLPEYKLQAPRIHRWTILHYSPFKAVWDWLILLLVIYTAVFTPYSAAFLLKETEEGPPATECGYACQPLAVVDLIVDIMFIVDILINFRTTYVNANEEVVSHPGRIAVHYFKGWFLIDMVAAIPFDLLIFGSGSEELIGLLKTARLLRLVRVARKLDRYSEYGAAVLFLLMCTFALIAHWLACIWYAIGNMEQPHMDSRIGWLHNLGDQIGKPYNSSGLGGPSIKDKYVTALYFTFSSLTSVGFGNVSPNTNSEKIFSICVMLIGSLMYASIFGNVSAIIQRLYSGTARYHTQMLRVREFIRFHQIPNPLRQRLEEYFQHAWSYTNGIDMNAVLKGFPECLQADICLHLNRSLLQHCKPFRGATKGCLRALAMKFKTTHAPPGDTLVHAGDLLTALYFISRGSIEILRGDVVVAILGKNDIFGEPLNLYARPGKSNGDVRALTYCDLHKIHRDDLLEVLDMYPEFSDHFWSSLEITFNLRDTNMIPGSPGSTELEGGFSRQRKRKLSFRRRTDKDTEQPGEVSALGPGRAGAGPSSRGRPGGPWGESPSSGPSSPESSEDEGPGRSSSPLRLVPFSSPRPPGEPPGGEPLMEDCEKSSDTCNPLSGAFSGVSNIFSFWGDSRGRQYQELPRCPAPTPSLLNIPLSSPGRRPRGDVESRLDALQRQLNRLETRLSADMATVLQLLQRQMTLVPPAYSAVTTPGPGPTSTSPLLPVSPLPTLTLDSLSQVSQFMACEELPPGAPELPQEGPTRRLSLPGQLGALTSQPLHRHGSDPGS
Summary of the method: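 U2OS cells expressing the channel were plated at 1000 cells/well, incubated overnight at 37 C, then loaded with FluxOR II thallium-sensitive dye for 1 h at room temperature in the dark, with a further 10 min at room temperature before stimulation.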

[12] = biological target: Cytochrome P450 3A4 (Homo sapiens) (UniProt P08684); experiment: Cytochrome P450 Family 3 Subfamily A Member 4 (CYP3A4) small molecule antagonists: luciferase reporter qHTS assay (AID 1671201); further: nearly all actives have a fitted effect of over 50% in size; further: potency means the concentration at half of the fitted maximal effect
Chain of Cytochrome P450 3A4 (Homo sapiens) (P08684 whole entry, looked up): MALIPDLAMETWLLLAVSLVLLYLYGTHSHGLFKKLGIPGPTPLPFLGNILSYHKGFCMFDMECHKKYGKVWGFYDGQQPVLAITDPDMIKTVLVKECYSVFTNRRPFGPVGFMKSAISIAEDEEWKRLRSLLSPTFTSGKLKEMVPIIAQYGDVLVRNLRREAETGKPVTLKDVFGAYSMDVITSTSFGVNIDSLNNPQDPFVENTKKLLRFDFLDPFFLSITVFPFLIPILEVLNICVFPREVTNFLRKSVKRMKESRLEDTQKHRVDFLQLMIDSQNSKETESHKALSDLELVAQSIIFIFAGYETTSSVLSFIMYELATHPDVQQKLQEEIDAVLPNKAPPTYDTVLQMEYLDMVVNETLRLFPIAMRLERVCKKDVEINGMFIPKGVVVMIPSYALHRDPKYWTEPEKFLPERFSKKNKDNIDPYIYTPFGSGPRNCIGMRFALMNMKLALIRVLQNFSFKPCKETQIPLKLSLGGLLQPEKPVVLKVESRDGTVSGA
Summary of the method: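 P450-Glo CYP3A4 system with proluciferin substrate; compounds preincubated 10 min RT with enzyme-substrate mix, then NADPH regeneration added for 1 h RT. Detection reagent 20 min, luminescence read as relative luminescence units.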

[13] = Caspase-3/7 induction in CHO-K1 cells by small molecules, qHTS assay (AID 1346980); further: nearly all actives have a fitted effect of over 15% in size
Summary of the method: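 Wild-type cells were seeded at 1,500 per well and settled 5 hr at 37 C, 5% CO2, then exposed to DMSO-dissolved compounds for 17 hr. Caspase-Glo 3/7 reagent was added, and luminescence was read after 30min at room temperature.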

[14] = biological target: Nuclear receptor subfamily 1 group I member 2 (Rattus norvegicus) (UniProt Q9R1A7); experiment: Rat pregnane X receptor (rPXR) activation by small molecules, qHTS assay (AID 1346983); conditions: rPXR luciferase reporter cells, One-Glo luminescence, 24 h; max activation: hits give high values; further: nearly all actives have a fitted effect of over 20% in size; further: potency means the concentration at half of the fitted maximal effect
Chain of Nuclear receptor subfamily 1 group I member 2 (Rattus norvegicus) (Q9R1A7 whole entry, looked up): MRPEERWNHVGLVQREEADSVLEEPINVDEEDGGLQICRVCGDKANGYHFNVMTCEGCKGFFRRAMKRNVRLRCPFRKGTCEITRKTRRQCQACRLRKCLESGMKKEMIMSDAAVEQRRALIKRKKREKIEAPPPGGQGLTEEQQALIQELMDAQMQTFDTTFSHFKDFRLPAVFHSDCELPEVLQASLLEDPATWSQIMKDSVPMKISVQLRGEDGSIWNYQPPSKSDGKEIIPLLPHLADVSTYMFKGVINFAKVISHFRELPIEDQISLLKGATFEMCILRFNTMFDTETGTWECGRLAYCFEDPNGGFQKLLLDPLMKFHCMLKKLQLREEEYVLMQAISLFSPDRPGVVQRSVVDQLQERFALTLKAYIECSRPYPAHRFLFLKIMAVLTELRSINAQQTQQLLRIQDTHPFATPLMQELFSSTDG
Summary of the method: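 Cell-based rPXR luciferase reporter assay, 2,000 cells per well, rested 5hr at 37 C before compound addition in DMSO, then 24 hr at 37 C. One-Glo reagent was added and luminescence read after 30 min at room temperature.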

[15] = biological target: Nuclear receptor subfamily 1 group I member 2 (Homo sapiens) (UniProt O75469); experiment: CYP3A4 induction through human pregnane X receptor (PXR) by small molecules, qHTS assay (AID 1346984); further: nearly all actives have a fitted effect of over 40% in size
Summary of the method: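 HepG2-derived DPX-2 line carrying PXR plus a CYP3A4-promoter luciferase reporter; cells plated 5 hr, compound-exposed 24 hr at 37C. CYP3A4 activity probed with 3uM (final) Luciferin-IPA for 3hr, then luciferase read after One-Glo.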

[16] = biological target: Nuclear receptor subfamily 1 group I member 2 (Homo sapiens) (UniProt O75469); experiment: Human pregnane X receptor (PXR) activation by small molecules, qHTS assay (AID 1346985); further: nearly all actives have a fitted effect of over 40% in size
Summary of the method: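 DPX-2 cells (HepG2 co-transfected with a PXR response element and a CYP3A4-promoter luciferase construct) were seeded at 2,000 per well, rested 5 hr at 37C, then exposed to DMSO-dissolved compounds for 24 hr. Activation was read as luciferase luminescence.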
On the % scale 0 is the no-effect control and ±100 the full control effect.

CN1Cc2cc(C(=O)N3CCC(C4CCNCC4)CC3)ccc2N[C@@H](CC(=O)O)C1=O
inactive: Potency [1] | Potency [2] | Potency [3] | Potency [4] | Potency [5] | Potency [6] | Potency [7] | Potency [8] | Potency [9] | Potency [10] | Potency [11] | Potency [12]

Cc1ccc(/C=N/n2c(-c3ccccc3)csc2=S)cc1
active: Potency [6] 23.7 µM | Potency [8] 8.71 µM | Potency [9] 6.92 µM | Potency [10] 7.76 µM
inactive: Potency [1] | Potency [2] | Potency [3] | outcome [13] | Potency [5] | Potency [7] | Potency [11]

CCCCN(CCCC)C(=S)SSC(=S)N(CCCC)CCCC
active: Potency [6] 30.3 µM | Potency [7] 28 µM | Potency [8] 17.7 µM | Potency [9] 2.8 µM | Potency [10] 35.2 µM | Potency [12] 5.58 µM
inactive: Potency [1] | Potency [2] | Potency [3] | outcome [13] | Potency [5]

CC(C)(C)C(=O)O
inactive: Potency [1] | Potency [2] | Potency [3] | outcome [13] | Potency [5] | Potency [6] | Potency [7] | Potency [9] | Potency [11] | Potency [12]

COc1cc2c(N3CCN(C(=O)Nc4ccc(OC(C)C)cc4)CC3)ncnc2cc1OCCCN1CCCCC1
inactive: Potency [1] | Potency [3] | Potency [6] | Potency [8] | Potency [9] | Potency [10] | Potency [12]
active: Potency [2] 23.7 µM | Potency [4] 23.7 µM | Potency [7] 15.5 µM

CC(Cl)C(Cl)Cl (stereo not drawn)
inactive: Potency [1] | Potency [2] | Potency [3] | Potency [4] | Potency [5] | Potency [6] | Potency [11] | Potency [12]
active: Potency [8] 31.2 µM

CC(=O)OCC(=O)[C@H]1CC[C@H]2[C@@H]3CCC4=CC(=O)CC[C@]4(C)[C@H]3CC[C@]12C
active: Potency [8] 9.77 µM | Potency [9] 7.76 µM
inactive: Potency [1] | Potency [2] | Potency [3] | outcome [13] | Potency [5] | Potency [6] | max activation [14] 2.69% | Potency [15] | Potency [16] | Potency [10] | Potency [11] | Potency [12]

O=C(O)c1cccc(O)c1
active: Potency [8] 40.2 µM
inactive: Potency [1] | Potency [2] | Potency [3] | outcome [13] | Potency [5] | Potency [6] | Potency [7] | Potency [11] | Potency [12]

CCOC(=O)/C=C/C(=O)O
inactive: Potency [1] | Potency [2] | Potency [3] | outcome [13] | Potency [5] | Potency [6] | Potency [8] | Potency [9] | Potency [10] | Potency [11] | Potency [12]

CC(=O)[C@H]1CC[C@H]2[C@@H]3C[C@H](C)C4=CC(=O)CC[C@]4(C)[C@H]3[C@@H](O)C[C@]12C
inactive: Potency [1] | Potency [2] | Potency [3] | outcome [13] | Potency [5] | Potency [15] | Potency [16] | Potency [7] | Potency [10] | Potency [11]
active: Potency [6] 13.3 µM | Potency [14] 2.51 µM | Potency [9] 1.23 µM

Nc1nccs1
inactive: Potency [1] | Potency [2] | Potency [3] | outcome [13] | Potency [5] | Potency [6] | max activation [14] -2.81% | Potency [15] | Potency [16] | Potency [8] | Potency [9] | Potency [10] | Potency [11] | Potency [12]
active: Potency [7] 31.7 µM

C=CCOC(=O)/C=C\C(=O)OCC=C
inactive: Potency [1] | Potency [2] | Potency [3] | Potency [4] | Potency [5] | Potency [6] | Potency [7] | Potency [11]
active: Potency [10] 28.8 µM

Cc1cc(C(=C2C=CC(=Nc3ccc(S(=O)(=O)O)cc3S(=O)(=O)O)C=C2)c2ccc(Nc3ccc(S(=O)(=O)O)cc3)cc2)ccc1N
inactive: Potency [1] | Potency [2] | Potency [3] | Potency [4] | Potency [6] | Potency [10] | Potency [11] | Potency [12]
